Our source for the binding signal values is publication PMC4081100, “A DNA-binding-site landscape and regulatory network analysis for NAC transcription factors in Arabidopsis thaliana”.

Holding throughout (assay): universal protein binding microarray (PBM); transcription factors of Arabidopsis thaliana; high values mean tight binding
Assay [1] concerns the target T1, GST-ATAF1 NAC domain (Arabidopsis thaliana, UniProt Q39013 7-158).
T1 sequence: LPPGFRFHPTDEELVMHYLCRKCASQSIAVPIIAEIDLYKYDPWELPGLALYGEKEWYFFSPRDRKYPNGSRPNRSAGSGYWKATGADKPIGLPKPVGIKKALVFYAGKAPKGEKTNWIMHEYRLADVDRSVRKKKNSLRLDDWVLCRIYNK
Conditions: protein: recombinant; tags: GST; chain copies: 2; dsDNA, one strand shown. An outline of the steps:
(§1)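 Binding is expressed as the normalised enrichment score (E-score). Proteins carrying a GST tag, whether NAC-domain, full-length or DNA-binding-domain forms, were induced in cells, and zinc acetate was added for zinc-finger proteins. After purification on glutathione–Sepharose 4B and quantification by A280 or anti-GST western blot, each was applied in duplicate at 200 to 500 nM final to custom all-10-mer Agilent 4 × 180K arrays made double-stranded by primer extension. Gapped and ungapped 8-mers were scored.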

The target of assay [2] is T2, GST-VND3 NAC domain (Arabidopsis thaliana, UniProt Q9FH59 12-162).
T2 sequence: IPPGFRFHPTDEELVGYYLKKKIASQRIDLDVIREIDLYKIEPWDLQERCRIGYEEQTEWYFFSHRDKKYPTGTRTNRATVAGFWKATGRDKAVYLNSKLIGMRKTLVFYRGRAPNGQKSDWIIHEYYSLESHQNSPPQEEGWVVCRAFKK
Conditions: protein: recombinant; tags: GST; chain copies: 2; dsDNA, one strand shown. An outline of the steps:
as §1

The target of assay [3] is GST-WRKY1(266-371) (Arabidopsis thaliana, UniProt Q9SI37 266-371). Conditions: protein: recombinant; tags: GST; dsDNA, one strand shown. The gist of the method: as §1
Chain of GST-WRKY1(266-371) (Q9SI37 266-371): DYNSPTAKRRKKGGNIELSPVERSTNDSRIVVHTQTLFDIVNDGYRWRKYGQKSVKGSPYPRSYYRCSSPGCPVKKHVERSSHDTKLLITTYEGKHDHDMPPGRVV
For assay [4], the target named is T3, GST-NAP(1-166) (Arabidopsis thaliana, UniProt O49255 1-166).
T3 sequence: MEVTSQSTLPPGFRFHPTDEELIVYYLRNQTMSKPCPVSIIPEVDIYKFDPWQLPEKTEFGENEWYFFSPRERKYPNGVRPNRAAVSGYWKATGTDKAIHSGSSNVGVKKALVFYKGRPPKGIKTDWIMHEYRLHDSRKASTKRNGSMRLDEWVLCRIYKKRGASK
Conditions: protein: recombinant; tags: GST; chain copies: 2; dsDNA, one strand shown. The gist of the method:
as §1

Assay [5] deals with T4, GST-VND7 NAC domain (Arabidopsis thaliana, UniProt Q9C8W9 9-158).
T4 sequence: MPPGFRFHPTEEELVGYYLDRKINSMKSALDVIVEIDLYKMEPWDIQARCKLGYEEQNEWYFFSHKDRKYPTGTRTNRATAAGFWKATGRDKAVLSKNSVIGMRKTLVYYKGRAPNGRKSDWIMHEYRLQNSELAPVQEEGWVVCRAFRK
To be noted: protein: recombinant; tags: GST; chain copies: 2; dsDNA, one strand shown. The gist of the method: as §1

Assay [6] concerns the target T5, GST-ANAC055(1-171) (Arabidopsis thaliana, UniProt Q9LDY8 1-171).
T5 sequence: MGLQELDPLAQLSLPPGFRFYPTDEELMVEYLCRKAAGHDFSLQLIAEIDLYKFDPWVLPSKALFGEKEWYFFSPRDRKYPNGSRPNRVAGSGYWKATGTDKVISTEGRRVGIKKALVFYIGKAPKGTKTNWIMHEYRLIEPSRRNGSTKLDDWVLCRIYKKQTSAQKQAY
Conditions: protein: recombinant; tags: GST; chain copies: 2; dsDNA, one strand shown. An outline of the steps:
as §1

The target of assay [7] is T6, GST-NST2(1-184) (Arabidopsis thaliana, UniProt Q9M274 1-184).
T6 sequence: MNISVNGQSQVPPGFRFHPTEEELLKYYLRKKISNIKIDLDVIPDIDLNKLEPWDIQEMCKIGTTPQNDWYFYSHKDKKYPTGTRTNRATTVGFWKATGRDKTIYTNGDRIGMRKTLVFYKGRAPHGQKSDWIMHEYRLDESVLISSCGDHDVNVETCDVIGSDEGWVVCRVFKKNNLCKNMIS
To be noted: protein: recombinant; tags: GST; chain copies: 2; dsDNA, one strand shown. An outline of the steps:
as §1

Assay [8] concerns the target T7, GST-ANAC092(1-176) (Arabidopsis thaliana, UniProt Q9FKA0 1-176).
T7 sequence: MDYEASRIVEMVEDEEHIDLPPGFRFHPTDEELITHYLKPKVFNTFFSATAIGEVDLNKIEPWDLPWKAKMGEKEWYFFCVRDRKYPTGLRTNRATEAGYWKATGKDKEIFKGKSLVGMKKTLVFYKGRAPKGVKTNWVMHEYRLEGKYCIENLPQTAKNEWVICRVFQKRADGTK
Conditions: protein: recombinant; tags: GST; chain copies: 2; dsDNA, one strand shown. An outline of the steps: as §1

Assay [9] concerns the target T8, GST-ANAC019 NAC domain (Arabidopsis thaliana, UniProt Q9C932 14-162).
T8 sequence: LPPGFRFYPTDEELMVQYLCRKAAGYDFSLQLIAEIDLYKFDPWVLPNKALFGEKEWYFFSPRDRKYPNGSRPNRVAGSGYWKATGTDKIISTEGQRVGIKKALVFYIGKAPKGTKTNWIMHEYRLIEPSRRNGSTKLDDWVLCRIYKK
To be noted: protein: recombinant; tags: GST; chain copies: 2; dsDNA, one strand shown. An outline of the steps:
as §1

The target of assay [10] is T9, GST-ANAC092(1-285) full length (Arabidopsis thaliana, UniProt Q9FKA0 1-285).
T9 sequence: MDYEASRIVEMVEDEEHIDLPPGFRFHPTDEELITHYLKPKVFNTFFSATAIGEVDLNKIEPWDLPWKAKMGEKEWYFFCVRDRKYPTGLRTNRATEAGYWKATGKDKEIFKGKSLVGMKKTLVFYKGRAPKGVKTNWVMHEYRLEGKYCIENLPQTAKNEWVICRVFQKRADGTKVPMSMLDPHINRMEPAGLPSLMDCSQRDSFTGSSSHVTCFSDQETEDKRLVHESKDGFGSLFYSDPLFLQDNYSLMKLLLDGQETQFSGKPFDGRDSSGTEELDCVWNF
Conditions: protein: recombinant; tags: GST; chain copies: 2; dsDNA, one strand shown. The gist of the method:
as §1

Assay [11] has as its target T10, GST-NTL8 NAC domain (Arabidopsis thaliana, UniProt Q9XIN7 14-156).
T10 sequence: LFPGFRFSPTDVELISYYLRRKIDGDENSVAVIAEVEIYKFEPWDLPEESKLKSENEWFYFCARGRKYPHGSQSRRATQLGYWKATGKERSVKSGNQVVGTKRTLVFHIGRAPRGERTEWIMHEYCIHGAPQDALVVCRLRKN
To be noted: protein: recombinant; tags: GST; chain copies: 2; dsDNA, one strand shown. An outline of the steps: as §1

The target in assay [12] is GST-NTL6(1-168) (Arabidopsis thaliana, UniProt Q9SCK6 1-168). To be noted: protein: recombinant; tags: GST; chain copies: 2; dsDNA, one strand shown. The gist of the method: as §1
Chain of GST-NTL6(1-168) (Q9SCK6 1-168): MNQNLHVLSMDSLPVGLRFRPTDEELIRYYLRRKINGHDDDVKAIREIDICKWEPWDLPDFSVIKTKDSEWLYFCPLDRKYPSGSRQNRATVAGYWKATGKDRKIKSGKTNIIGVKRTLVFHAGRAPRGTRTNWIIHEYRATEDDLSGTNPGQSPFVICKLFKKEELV

For ATGTTGAC, the binding signal in [1] was found to be 0.0521 E-score; in assay [2], 0.0635 E-score; in assay [3] it was 0.474 E-score.

In the case of AGTCAAAT, the binding signal was found to be 0.213 E-score in [1], 0.113 E-score in assay [4], 0.152 E-score in [5] and 0.476 E-score in assay [3].

Consider CATTTGAC, for which the binding signal in assay [6] worked out at 0.0579 E-score; in [1], 0.0746 E-score; in [7], 0.0611 E-score; in [2] it was 0.105 E-score; in [3], 0.462 E-score.

For the sequence CGGTCAGA, the binding signal in assay [3] was 0.46 E-score.

Turning to AGCTTGAC, the binding signal in [8] came out at 0.0728 E-score; in [9] it was 0.0936 E-score; in [10], 0.065 E-score; in assay [4], 0.0572 E-score; in assay [5], 0.099 E-score; in assay [3], 0.447 E-score.

With AGAAAGTC, the binding signal came out at 0.0754 E-score in assay [9]; 0.0896 E-score in assay [6]; 0.103 E-score in assay [1]; 0.0673 E-score in [11]; 0.0756 E-score in assay [2]; 0.407 E-score in [3].

Turning to CGGTCAGC, in [3], the binding signal was determined as 0.458 E-score.

As for ATAAGTCA, the binding signal amounted to 0.161 E-score in assay [12], 0.101 E-score in [10], 0.105 E-score in assay [2] and 0.443 E-score in [3].

With CGAAGACC, in assay [3], the binding signal worked out at 0.436 E-score.

GAAGTCAA: the binding signal in assay [12] was 0.104 E-score; in assay [9], 0.0675 E-score; in assay [1] it was 0.0967 E-score; in assay [11] it was 0.0673 E-score; in [5], 0.0707 E-score; in assay [3], 0.482 E-score.

Consider GTCAATAA, for which the binding signal in [12] was determined as 0.109 E-score; in [6], 0.134 E-score; in [1], 0.135 E-score; in assay [4] it was 0.122 E-score; in assay [7], 0.118 E-score; in assay [5], 0.112 E-score. Besides, the binding signal in assay [3] worked out at 0.457 E-score.

Regarding TAGTCAAA, the binding signal came to 0.136 E-score in assay [6], 0.272 E-score in [1], 0.105 E-score in assay [2] and 0.477 E-score in assay [3].

As for AATTTGAC, the binding signal in assay [6] came out at 0.0892 E-score; in [1] it was 0.237 E-score; in [2] it was 0.0556 E-score; in assay [3] it was 0.451 E-score.

For AAAAAGTC, the binding signal in assay [9] came out at 0.0791 E-score; in assay [6] it was 0.209 E-score; in assay [1], 0.184 E-score; in assay [7], 0.122 E-score; in [11] it was 0.0525 E-score; in [2] it was 0.0942 E-score. Further, the binding signal in assay [3] came to 0.426 E-score.

For the sequence AGTCAAAG, the binding signal in assay [11] was found to be 0.0881 E-score; in assay [5] it was 0.0935 E-score; in [3], 0.486 E-score.

Turning to AGGGAAAT, the binding signal in [8] stood at 0.137 E-score; in [12] it was 0.0669 E-score; in assay [9], 0.0765 E-score; in [1] it was 0.112 E-score; in assay [10], 0.106 E-score; in assay [7], 0.0566 E-score. Also, the binding signal came out at 0.406 E-score in assay [11] and 0.0592 E-score in [2].

On to TAGTCAGA, for which the binding signal in assay [1] is 0.0564 E-score; in assay [2] it was 0.065 E-score; in [3], 0.428 E-score.

Take AGAGGTAA: the binding signal in assay [8] amounted to 0.145 E-score; in assay [12], 0.237 E-score; in assay [9], 0.0713 E-score; in [6], 0.0996 E-score; in assay [1], 0.106 E-score; in assay [4], 0.0742 E-score. The results for the binding signal in assay [11] and in [2] were 0.427 E-score and 0.0836 E-score, respectively.

On to TCCGGTCA, for which, in [3], the binding signal is 0.445 E-score.

Turning to GTCAGCAA, the binding signal in [3] was 0.403 E-score.

With CGGTCGTC, the binding signal in [3] was 0.41 E-score.

As to GACCGGTC, the binding signal in assay [3] worked out at 0.445 E-score.

As to TGACCTCA, the binding signal in [3] amounted to 0.41 E-score.

Take ATAGGTCA: in [3], the binding signal was determined as 0.409 E-score.

ATTGACTC: the binding signal in [3] was found to be 0.47 E-score.

For CCGGTCAG, the binding signal in assay [3] came to 0.44 E-score.

Regarding CTGACCAG, the binding signal in assay [3] worked out at 0.444 E-score.

With CCGGTCAA, in assay [3], the binding signal was determined as 0.493 E-score.

With ACCGGTCA, in assay [3], the binding signal worked out at 0.463 E-score.

With TGACCCAA, in assay [3], the binding signal stood at 0.419 E-score.

Take ATTGACCC: the binding signal in assay [3] turned out to be 0.478 E-score.

Take GGAGTCAA: the binding signal in assay [3] came to 0.476 E-score.

Regarding GACGACCA, in assay [3], the binding signal was 0.43 E-score.

With GGTCTGAC, in [3], the binding signal came to 0.441 E-score.

For GAGTCAGA, the binding signal in assay [3] was 0.419 E-score.

With CAGGTCAG, the binding signal in assay [3] came out at 0.418 E-score.

Turning to CTGACCCA, the binding signal in assay [3] stood at 0.401 E-score.
